This passage reports nuclei count, inhibition and z-score results from PubChem BioAssay.

The structures appear in SMILES notation. The source made the active and inactive calls.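 Rule for the calls: active = visually confirmed hit in the image check and inhibition above 20%; inconclusive = visually confirmed hit but inhibition not above 20%; inactive = no visual hit in the image check.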

One experiment can be described thus: endothelial E-selectin expression blockers – imaging, HUVEC, immunofluorescence, MLSMR starter and 10KST1 sets, primary screen (AID 487).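 For inhibition: signal is fraction of cell area covered by stained E-selectin grains.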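 For nuclei count: 100% = median nuclei count of all wells on the same plate.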 The note with it: HUVEC TNFalpha-induced E-selectin immunofluorescence imaging, at 2 µM; inhibition: stronger effect = higher value; nuclei count: measured here: cell number, toxicity.
With `Cc1ccc(NC(=O)c2cc(N3CCOCC3)nc3ccccc23)cc1`, the nuclei count turned out to be 174%.
Take `COc1ccc(N(CC(=O)Nc2cc(C)ccc2C)S(=O)(=O)c2c(C)nn(C)c2C)cc1`: the inhibition is -8.4% (inactive) and the nuclei count was 101%.
In the same order, the values of `Cc1nnc(NC(=O)CSc2cn(CCNC(=O)c3ccccc3)c3ccccc23)s1` are -12.7% (inactive) and 106%.
In the same order, the values of `CC1(C)CC(=O)C(C(=O)CCCCC(=O)C2C(=O)CC(C)(C)CC2=O)C(=O)C1` are 19% (inactive) and 80%.
In the same order, the values of `O=C(CN(c1ccc(F)cc1)S(=O)(=O)c1ccc2c(c1)OCCO2)Nc1ccc2c(c1)OCO2` are -49.1% (inactive) and 114%.
As for `CCOC(=O)N1CCN(C(=O)CSc2nnc(-c3cccc(Cl)c3)o2)CC1`, the inhibition is -3.2% (inactive) and the nuclei count is 96%.
For the compound `O=c1oc2c3c4c(cc2s1)CCCN4CCC3`, the nuclei count was determined as 119% and the inhibition is -17.7% (inactive).
In the same order, the values of `CCOC(=O)N1CCN(C(=O)CSc2cc(C)nc3c(-c4ccccc4OC)c(C)nn23)CC1` are 110% and 14.7% (inactive).
`Cc1ccc(-c2noc(-c3ccccc3C(=O)NCC3CCCO3)n2)cc1` (stereo unspecified): the nuclei count turned out to be 106% and the inhibition was 8.3% (inactive).
In the case of `CCS(=O)(=O)N1CCCC(C(=O)NCc2cccc(OC)c2)C1` (stereo unspecified), the nuclei count worked out at 116% and the inhibition was -66.4% (inactive).
With `CC1=C(C(=O)OC2CCCCCC2)C(c2ccc(C)o2)C2=C(CCCC2=O)N1` (stereo unspecified), the inhibition is -22.9% (inactive) and the nuclei count was found to be 108%.
In the same order, the values of `CC(=O)N1CCN(C(=O)COc2ccc(Br)cc2)CC1` are -21.9% (inactive) and 139%.
In the same order, the values of `Cc1ccc(NC(=O)CSc2nnc(-c3ccccn3)n2C)cc1` are 0.6% (inactive) and 111%.
As for `Nn1c(SCC(=O)NC2CCCCC2)nnc1C1CC1`, the nuclei count was determined as 117% and the inhibition was -36.9% (inactive).
Compound `COc1ccc(-c2nc3n(n2)C(=O)CC(c2ccco2)S3)cc1` (stereo unspecified) showed a nuclei count of 135%.
Take `O=C(NC1CCCc2ccccc21)c1ccc(CNc2c(N3CCOCC3)c(=O)c2=O)cc1` (stereo unspecified): the inhibition was -52.7% (inactive) and the nuclei count was determined as 108%.
Consider `Nc1nc(-n2cnnc2)nn1-c1ccccc1`, for which the inhibition is -44% (inactive) and the nuclei count is 118%.
In the same order, the values of `Cc1cccc(-n2ncc3c(NCc4cccnc4)ncnc32)c1` are -18.5% (inactive) and 119%.
In the same order, the values of `CCCn1c(O)c(CN2CCCC(C)C2)c(C)c(C#N)c1=O` (stereo unspecified) are -59.7% (inactive) and 113%.
In the same order, the values of `C=CCn1c(SCn2nnc3ccccc3c2=O)nnc1-c1ccc(Br)cc1` are -30.7% (inactive) and 110%.
Regarding `Cc1cc(NS(=O)(=O)Cc2ccccc2)cc(C)c1OCC(=O)N1CCOCC1`, the nuclei count was found to be 104% and the inhibition is -47.7% (inactive).
`COC(=O)c1c(-n2cnnn2)sc(C)c1C` had a nuclei count of 172%.
In the case of `O=S(=O)(NC1CCCC1)c1ccccc1Cl`, the inhibition was -21.2% (inactive) and the nuclei count amounted to 116%.
Turning to `CCOC(=O)c1[nH]c2ccccc2c1NC(=O)C(CC)CC`, the inhibition is -11% (inactive) and the nuclei count is 107%.
With `Cc1cccn2c(=O)c(/C=C(\C#N)S(=O)(=O)c3ccccc3)c(N3CCN(C)CC3)nc12`, the nuclei count is 183%.
Consider `O=C(C1CCN(C2CC(=O)N(c3ccc(F)cc3)C2=O)CC1)N1CCOCC1` (stereo unspecified), for which the inhibition is 12.7% (inactive) and the nuclei count came to 75.9%.
In the same order, the values of `Cc1cc(C(=O)Nc2cccnc2)no1` are -133% (inactive) and 112%.
Turning to `Cc1occc1C(=O)Nc1nnc(C2CCCCC2)s1`, the nuclei count is 106% and the inhibition is 14% (inactive).
In the case of `O=C(CSc1nc2ccccc2s1)Nn1cnnc1`, the nuclei count worked out at 166%.
On to `Cc1cccc(CCNC(=O)CCc2nc(-c3ccccc3F)no2)c1`, for which the inhibition was -2.7% (inactive) and the nuclei count was 114%.
In the same order, the values of `CCOC(=O)N1CCC(NC(=O)Cn2ncc3c4ccccc4n(C)c3c2=O)CC1` are -47.7% (inactive) and 105%.
Consider `CCCn1c(-c2ccc(F)cc2)cnc1SCC(=O)O`, for which the inhibition was -63.4% (inactive) and the nuclei count was found to be 106%.
Regarding `CC1CCN(C(=O)CSc2nnc(-c3ccc(S(=O)(=O)N4CCOCC4)cc3)n2C)CC1`, the inhibition is -169% (inactive) and the nuclei count came out at 114%.
For `Cc1cc(=O)n2nc(N3CCCC(C(=O)N4CCc5ccccc54)C3)sc2n1` (stereo unspecified), the nuclei count amounted to 103% and the inhibition is -54.6% (inactive).
Turning to `CCOC(=O)c1ccc(NC(=O)CSc2n[nH]c(-c3ccncc3)n2)cc1`, the inhibition is -26.4% (inactive) and the nuclei count was determined as 110%.
In the same order, the values of `CCOC(=O)N1CCC(c2cc(=O)n3[nH]cc(C(=O)OC)c3n2)CC1` are 7.4% (inactive) and 103%.
As to `COc1ccc(C(=O)CSc2nnc(C3CCCCC3)n2N)c(OC)c1`, the nuclei count amounted to 89.1% and the inhibition was 99.1% (active).
In the same order, the values of `Cc1ccc(C)c(NC(=O)c2ccc3c(c2)N(Cc2ccc(F)cc2)C(=O)CS3=O)c1` (stereo unspecified) are 122% and 3.5% (inactive).
In the same order, the values of `CCc1[nH]c(=O)c(C#N)c2c1CCCC2` are 173% and -57.4% (inactive).
`COc1cc(C2CC(=O)NC3=C2C(=O)CC(C)(C)C3)ccc1O` (stereo unspecified): the nuclei count came to 105% and the inhibition is 2.8% (inactive).

A short description of a further experiment: Primary imaging screen for DUSP6 inhibitors that restore phospho-Erk in transfected HeLa cells, chemical complementation (AID 609). The note with it: HeLa MKP-3 transfected, phospho-Erk imaging KS statistic; measured here: cell density z-score; at 10 µM; cells stimulated with TPA for 15 min.
With `Cc1ccc(NC(=O)c2cc(N3CCOCC3)nc3ccccc23)cc1`, the z-score turned out to be 0.315.
`COc1ccc(-c2nc3n(n2)C(=O)CC(c2ccco2)S3)cc1` (stereo unspecified) gave a z-score of -1.15.
`COC(=O)c1c(-n2cnnn2)sc(C)c1C` gave a z-score of -0.751.
Turning to `Cc1cccn2c(=O)c(/C=C(\C#N)S(=O)(=O)c3ccccc3)c(N3CCN(C)CC3)nc12`, the z-score was -0.688.
In the case of `O=C(CSc1nc2ccccc2s1)Nn1cnnc1`, the z-score was -0.815.
`CCc1[nH]c(=O)c(C#N)c2c1CCCC2` displayed a z-score of -0.973.
